Holding throughout (assay): DAPPL (digital affinity profiling via proximity ligation, sequencing); 10 mM Tris-HCl pH 7.5, 50 mM NaCl, 1 mM DTT, 4% glycerol, room temperature, 30 min; GST-TFs on glutathione beads, 16-mer random dsDNA library, 0.1% formaldehyde crosslink after washing; high values mean tight binding
Holding throughout (conditions): protein: recombinant; tags: N-terminal GST; dsDNA, one strand shown

The target in assay [1] is T1, FLI1 (Homo sapiens, UniProt Q01543 1-452).
T1 sequence: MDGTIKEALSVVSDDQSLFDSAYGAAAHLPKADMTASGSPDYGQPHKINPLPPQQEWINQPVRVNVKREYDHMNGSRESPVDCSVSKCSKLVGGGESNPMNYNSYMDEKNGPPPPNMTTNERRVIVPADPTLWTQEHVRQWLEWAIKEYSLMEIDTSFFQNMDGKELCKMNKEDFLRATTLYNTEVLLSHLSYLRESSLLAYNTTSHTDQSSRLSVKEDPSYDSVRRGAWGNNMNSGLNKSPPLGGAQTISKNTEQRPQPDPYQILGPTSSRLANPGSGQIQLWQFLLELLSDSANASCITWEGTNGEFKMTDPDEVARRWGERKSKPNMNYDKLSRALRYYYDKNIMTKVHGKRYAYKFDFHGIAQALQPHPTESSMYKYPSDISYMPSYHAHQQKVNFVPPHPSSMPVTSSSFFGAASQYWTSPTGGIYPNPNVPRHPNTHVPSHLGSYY
The method, boiled down:
(§1)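 Binding signal is defined as a hexamer's read frequency for one factor over its frequency for the tag-only sample. To obtain reads, GST-fused human transcription factors were expressed in yeast, captured on glutathione beads, barcoded with DNA and pooled with that sample. Pools met 200 nmole of a 16-mer random double-stranded DNA library in Tris/NaCl/DTT/glycerol buffer for 30 min at room temperature before washing, 0.1% formaldehyde crosslinking, proximity ligation (BsaI/T4 ligase, 1 h, 37 °C), PCR and Illumina NextSeq500 sequencing.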

Assay [2] addresses T2, ELK1 (Homo sapiens, UniProt P19419 1-428).
T2 sequence: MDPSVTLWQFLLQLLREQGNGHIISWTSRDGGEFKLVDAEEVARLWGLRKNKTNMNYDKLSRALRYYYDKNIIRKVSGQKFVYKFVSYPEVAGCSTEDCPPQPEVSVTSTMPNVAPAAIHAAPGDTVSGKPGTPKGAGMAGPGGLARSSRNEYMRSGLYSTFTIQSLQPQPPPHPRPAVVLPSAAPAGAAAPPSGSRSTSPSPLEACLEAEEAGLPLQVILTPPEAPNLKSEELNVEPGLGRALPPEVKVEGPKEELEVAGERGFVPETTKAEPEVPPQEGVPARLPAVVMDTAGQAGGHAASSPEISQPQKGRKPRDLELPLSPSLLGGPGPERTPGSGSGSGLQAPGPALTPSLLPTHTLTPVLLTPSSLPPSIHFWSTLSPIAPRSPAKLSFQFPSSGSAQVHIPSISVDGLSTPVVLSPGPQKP
An outline of the steps:
as §1

The target in assay [3] is T3, GABPA (Homo sapiens, UniProt Q06546 1-454).
T3 sequence: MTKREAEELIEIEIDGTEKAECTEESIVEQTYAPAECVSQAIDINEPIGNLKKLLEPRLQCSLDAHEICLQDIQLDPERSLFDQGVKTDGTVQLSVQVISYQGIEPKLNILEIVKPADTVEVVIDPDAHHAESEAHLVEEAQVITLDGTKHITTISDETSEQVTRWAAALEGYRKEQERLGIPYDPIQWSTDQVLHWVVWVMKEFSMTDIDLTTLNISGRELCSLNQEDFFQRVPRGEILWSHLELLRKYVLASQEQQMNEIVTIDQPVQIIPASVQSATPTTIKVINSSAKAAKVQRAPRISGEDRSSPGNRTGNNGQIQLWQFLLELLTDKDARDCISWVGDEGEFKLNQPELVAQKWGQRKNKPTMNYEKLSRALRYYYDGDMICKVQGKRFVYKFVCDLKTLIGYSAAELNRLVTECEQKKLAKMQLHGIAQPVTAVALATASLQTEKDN
An outline of the steps: as §1

Assay [4] deals with T4, ERG (Homo sapiens, UniProt P11308 1-479).
T4 sequence: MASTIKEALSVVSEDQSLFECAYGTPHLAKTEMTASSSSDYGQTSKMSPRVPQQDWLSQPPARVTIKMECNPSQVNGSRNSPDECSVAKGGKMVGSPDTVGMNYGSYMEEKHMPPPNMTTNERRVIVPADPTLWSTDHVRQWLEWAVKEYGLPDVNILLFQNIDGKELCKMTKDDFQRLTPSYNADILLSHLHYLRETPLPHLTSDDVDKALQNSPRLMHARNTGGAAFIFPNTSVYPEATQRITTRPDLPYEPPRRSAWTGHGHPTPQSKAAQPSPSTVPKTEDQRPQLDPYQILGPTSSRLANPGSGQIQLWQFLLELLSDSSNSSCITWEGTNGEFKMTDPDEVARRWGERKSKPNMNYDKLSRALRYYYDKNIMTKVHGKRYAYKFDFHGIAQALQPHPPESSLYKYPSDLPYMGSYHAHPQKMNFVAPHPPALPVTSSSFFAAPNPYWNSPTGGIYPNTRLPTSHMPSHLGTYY
The method, boiled down:
as §1

The target in assay [5] is ELF1 (Homo sapiens, UniProt P32519 1-619). The method, boiled down:
as §1

Assay [6] concerns the target T5, EHF (Homo sapiens, UniProt Q9NZC4 1-300).
T5 sequence: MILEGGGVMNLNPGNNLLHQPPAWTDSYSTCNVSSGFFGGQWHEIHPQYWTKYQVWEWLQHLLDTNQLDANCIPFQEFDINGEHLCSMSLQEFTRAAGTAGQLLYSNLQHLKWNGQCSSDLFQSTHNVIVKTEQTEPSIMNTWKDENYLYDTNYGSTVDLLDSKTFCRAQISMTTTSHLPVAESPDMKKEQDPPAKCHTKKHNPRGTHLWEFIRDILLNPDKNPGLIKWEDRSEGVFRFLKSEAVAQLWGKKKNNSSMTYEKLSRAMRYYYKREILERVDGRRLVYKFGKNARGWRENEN
The method, boiled down:
as §1

The target in assay [7] is SPI1 (Homo sapiens, UniProt P17947 1-270). The method, boiled down: as §1
Assay [8] deals with SPIB (Homo sapiens, UniProt Q01892 1-262). An outline of the steps:
as §1

Assay [9] deals with T6, ELK3 (Homo sapiens, UniProt P41970 1-407).
T6 sequence: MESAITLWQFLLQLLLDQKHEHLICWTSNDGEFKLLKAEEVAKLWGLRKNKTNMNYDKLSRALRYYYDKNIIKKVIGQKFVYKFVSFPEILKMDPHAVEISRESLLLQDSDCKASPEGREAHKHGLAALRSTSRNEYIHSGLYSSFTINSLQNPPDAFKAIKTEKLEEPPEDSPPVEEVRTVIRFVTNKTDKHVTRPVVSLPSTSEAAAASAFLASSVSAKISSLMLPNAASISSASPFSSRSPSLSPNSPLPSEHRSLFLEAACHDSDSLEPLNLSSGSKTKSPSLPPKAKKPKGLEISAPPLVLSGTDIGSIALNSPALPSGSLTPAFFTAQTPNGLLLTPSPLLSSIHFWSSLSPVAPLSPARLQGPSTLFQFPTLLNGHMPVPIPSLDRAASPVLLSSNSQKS
The method, boiled down:
as §1

Sequence of SPIB (Q01892 whole entry): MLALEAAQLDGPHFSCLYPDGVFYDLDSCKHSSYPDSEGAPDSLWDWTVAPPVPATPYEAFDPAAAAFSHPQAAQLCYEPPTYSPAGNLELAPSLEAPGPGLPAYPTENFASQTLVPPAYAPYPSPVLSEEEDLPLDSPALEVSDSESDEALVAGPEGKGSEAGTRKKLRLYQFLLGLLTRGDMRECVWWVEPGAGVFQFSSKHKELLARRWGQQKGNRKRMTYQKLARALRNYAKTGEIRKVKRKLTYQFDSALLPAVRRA
Sequence of ELF1 (P32519 whole entry): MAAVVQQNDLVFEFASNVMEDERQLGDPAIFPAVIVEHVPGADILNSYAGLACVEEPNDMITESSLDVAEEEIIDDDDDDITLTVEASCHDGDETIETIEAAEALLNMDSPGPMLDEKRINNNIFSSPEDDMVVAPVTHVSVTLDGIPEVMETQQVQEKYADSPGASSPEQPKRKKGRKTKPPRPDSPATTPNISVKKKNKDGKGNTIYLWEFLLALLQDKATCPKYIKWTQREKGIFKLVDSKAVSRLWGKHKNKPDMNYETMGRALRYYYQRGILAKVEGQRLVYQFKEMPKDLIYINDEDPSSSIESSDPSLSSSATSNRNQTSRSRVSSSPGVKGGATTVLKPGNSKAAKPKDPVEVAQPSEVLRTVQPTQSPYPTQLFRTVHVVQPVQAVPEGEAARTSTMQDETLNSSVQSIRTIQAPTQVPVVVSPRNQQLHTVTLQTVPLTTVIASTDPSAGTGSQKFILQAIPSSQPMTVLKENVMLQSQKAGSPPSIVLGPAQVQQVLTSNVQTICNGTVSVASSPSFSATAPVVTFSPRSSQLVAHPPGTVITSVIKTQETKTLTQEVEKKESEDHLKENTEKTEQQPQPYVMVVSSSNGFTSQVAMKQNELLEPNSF

Take GGCCTT: the binding signal in [1] is 1.17 fold enrichment (6-mer frequency, TF over GST control); in assay [2], 1.18 fold enrichment (6-mer frequency, TF over GST control); in assay [3] it was 1.29 fold enrichment (6-mer frequency, TF over GST control); in [4], 1.16 fold enrichment (6-mer frequency, TF over GST control); in assay [5] it was 1.09 fold enrichment (6-mer frequency, TF over GST control); in [6] it was 1.13 fold enrichment (6-mer frequency, TF over GST control). The binding signal is 1.18 fold enrichment (6-mer frequency, TF over GST control) in [7]; 1.19 fold enrichment (6-mer frequency, TF over GST control) in assay [8]; 1.17 fold enrichment (6-mer frequency, TF over GST control) in assay [9].

With TTACAC, the binding signal is 1.28 fold enrichment (6-mer frequency, TF over GST control) in [1]; 1.26 fold enrichment (6-mer frequency, TF over GST control) in assay [2]; 1.18 fold enrichment (6-mer frequency, TF over GST control) in assay [3]; 1.27 fold enrichment (6-mer frequency, TF over GST control) in assay [4]; 1.3 fold enrichment (6-mer frequency, TF over GST control) in [5]; 1.39 fold enrichment (6-mer frequency, TF over GST control) in assay [6]. For the same sequence, the binding signal in assay [7] is 1.13 fold enrichment (6-mer frequency, TF over GST control); in assay [8], 1.21 fold enrichment (6-mer frequency, TF over GST control); in assay [9], 1.31 fold enrichment (6-mer frequency, TF over GST control).

Regarding TTGCCC, the binding signal in assay [1] is 1.37 fold enrichment (6-mer frequency, TF over GST control); in [2], 1.43 fold enrichment (6-mer frequency, TF over GST control); in assay [3], 1.33 fold enrichment (6-mer frequency, TF over GST control); in assay [4] it was 1.28 fold enrichment (6-mer frequency, TF over GST control); in [5], 1.3 fold enrichment (6-mer frequency, TF over GST control); in assay [6], 1.22 fold enrichment (6-mer frequency, TF over GST control). Besides, the binding signal in [7] was 1.29 fold enrichment (6-mer frequency, TF over GST control); in [8], 1.33 fold enrichment (6-mer frequency, TF over GST control); in assay [9], 1.23 fold enrichment (6-mer frequency, TF over GST control).

As for AGAATT, the binding signal in assay [1] was 1.21 fold enrichment (6-mer frequency, TF over GST control); in assay [2], 1.15 fold enrichment (6-mer frequency, TF over GST control); in assay [3], 1.11 fold enrichment (6-mer frequency, TF over GST control); in assay [4] it was 1.17 fold enrichment (6-mer frequency, TF over GST control); in [5], 1.15 fold enrichment (6-mer frequency, TF over GST control); in assay [6] it was 1.18 fold enrichment (6-mer frequency, TF over GST control). Moreover, the binding signal in assay [7] is 1.22 fold enrichment (6-mer frequency, TF over GST control); in assay [8] it was 1.16 fold enrichment (6-mer frequency, TF over GST control); in assay [9], 1.28 fold enrichment (6-mer frequency, TF over GST control).

In the case of CCCATA, the binding signal in assay [1] is 1.23 fold enrichment (6-mer frequency, TF over GST control); in [2] it was 1.26 fold enrichment (6-mer frequency, TF over GST control); in assay [3], 1.33 fold enrichment (6-mer frequency, TF over GST control); in [4], 1.24 fold enrichment (6-mer frequency, TF over GST control); in [5] it was 1.21 fold enrichment (6-mer frequency, TF over GST control); in assay [6], 1.13 fold enrichment (6-mer frequency, TF over GST control). The binding signal in assay [7] was 1.18 fold enrichment (6-mer frequency, TF over GST control); in [8], 1.34 fold enrichment (6-mer frequency, TF over GST control); in assay [9], 1.21 fold enrichment (6-mer frequency, TF over GST control).

Consider AATATC, for which the binding signal in [1] is 1.53 fold enrichment (6-mer frequency, TF over GST control); in assay [2], 1.55 fold enrichment (6-mer frequency, TF over GST control); in assay [3], 1.66 fold enrichment (6-mer frequency, TF over GST control); in assay [4], 1.66 fold enrichment (6-mer frequency, TF over GST control); in assay [5], 1.55 fold enrichment (6-mer frequency, TF over GST control); in assay [6] it was 1.44 fold enrichment (6-mer frequency, TF over GST control). In addition, the binding signal in assay [7] was 1.51 fold enrichment (6-mer frequency, TF over GST control); in [8], 1.52 fold enrichment (6-mer frequency, TF over GST control); in assay [9] it was 1.49 fold enrichment (6-mer frequency, TF over GST control).

In the case of TAGTGG, the binding signal in assay [1] was 1.18 fold enrichment (6-mer frequency, TF over GST control); in assay [2], 1.19 fold enrichment (6-mer frequency, TF over GST control); in assay [3] it was 1.25 fold enrichment (6-mer frequency, TF over GST control); in assay [4], 1.07 fold enrichment (6-mer frequency, TF over GST control); in [5], 1.28 fold enrichment (6-mer frequency, TF over GST control); in [6], 1.32 fold enrichment (6-mer frequency, TF over GST control). In addition, the binding signal in assay [7] is 1.19 fold enrichment (6-mer frequency, TF over GST control); in assay [8], 1.34 fold enrichment (6-mer frequency, TF over GST control); in assay [9] it was 1.4 fold enrichment (6-mer frequency, TF over GST control).

For the origin of these results see article PMC7862700, “An all-to-all approach to the identification of sequence-specific readers for epigenetic DNA modifications on cytosine”.
